# “And” between values parts separate entries of the source, which are not always exact repeats. Equal values may be shown once. Out of some 16,000 compounds screened, about 5,700 (36%) were called active. Not shown: some 24% with an inconclusive outcome. The list shows a part of the results. Values without a mark were called inactive. Calls come from the whole dose curve; as a rule, active = well fitted curve in the direction sought with a large enough effect; inconclusive = small, poorly fitted or top-dose-only effect, or effect the other way; inactive = no such curve, though single readings can be large or run the other way.
# Target: Cytochrome P450 1A2 (Homo sapiens) (UniProt P05177)
# Assay: Cytochrome panel assay with activity outcomes
# Settings: recombinant CYP, pro-luciferin dealkylation, luminescence, p450-cyp1a2; series mostly up to 57.1 µM
# % is set by controls: 0 for no effect and ±100 for the full control effect.
# Chain of Cytochrome P450 1A2 (Homo sapiens) (P05177 whole entry, looked up): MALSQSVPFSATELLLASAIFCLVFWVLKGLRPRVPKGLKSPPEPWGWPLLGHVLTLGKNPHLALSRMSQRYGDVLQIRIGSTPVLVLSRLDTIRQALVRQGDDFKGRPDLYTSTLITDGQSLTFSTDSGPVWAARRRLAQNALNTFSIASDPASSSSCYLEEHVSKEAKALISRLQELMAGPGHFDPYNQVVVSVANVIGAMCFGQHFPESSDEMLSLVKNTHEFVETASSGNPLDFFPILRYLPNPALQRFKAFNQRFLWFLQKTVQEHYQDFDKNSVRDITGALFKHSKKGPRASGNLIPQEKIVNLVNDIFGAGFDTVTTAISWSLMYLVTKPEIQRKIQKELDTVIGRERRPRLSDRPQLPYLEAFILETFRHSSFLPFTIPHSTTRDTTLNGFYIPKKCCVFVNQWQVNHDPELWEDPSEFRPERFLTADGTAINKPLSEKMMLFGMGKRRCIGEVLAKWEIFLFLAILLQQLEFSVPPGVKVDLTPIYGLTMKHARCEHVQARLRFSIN
Structure (SMILES),AC50,"activity, negative = inhibition"
c1ccc(-c2nc3ccccn3c2NCc2ccc3c(c2)OCO3)cc1,1.78 µM (active),
C/C(=N\O)c1cccc[n+]1Cc1ccccc1,,-0.979% [at 11.4 µM]
CC(=O)Nc1c2c3c(cccc3n(C)c1=O)C(=O)c1ccccc1-2,2.51 µM (active),
CC(=O)O[C@@H](C)C[N+](C)(C)C,inactive,
Nc1ncnc2nn([C@H]3O[C@@H](CO)[C@@H](O)[C@H]3O)nc12,,-11.4% [at 11.4 µM]
O=C(Cc1ccccc1I)Nc1ccccc1,12.6 µM (active),
O=c1c(-c2cccc(Cl)c2)nc2cncnc2n1-c1ccccc1,2 µM (active),
Cc1cccc(N=C2NN=C(c3ccc4c(c3)OCCO4)CS2)c1,14.1 µM (active),
N=C(N)c1ccc(N=Nc2c(O)ccc3c2[nH]c2ccccc23)cc1,1.58 µM (active),
COc1cccc(-c2nnc3sc(-c4ccc(C)cc4)nn23)c1,7.08 µM (active),
Cc1cc(NC(=O)CCC(=O)N(CC2CCCO2)C(C(=O)NC2CCCC2)c2cccnc2)no1 (stereo unspecified),inactive,
CCN(CC(=O)O)CC(=O)O,,-5.21% [at 11.4 µM]
C=CCSc1nnc(-c2cc3c(-c4ccccc4)nn(C)c3s2)n1C,0.282 µM (active),
CCc1cc2c(nc1CC)CCN(CC/C(C)=N/OCC[C@@H]1C=C[C@H](OC(C)=O)[C@H](COC(C)=O)O1)C2,,-15.5% [at 11.4 µM]
CC(C)On1c(SC(C)C)nc2ccccc2c1=O,2 µM (active),
N#[N+]c1ccc(Nc2ccccc2)cc1,,-12.6% [at 11.4 µM]
O=C1CCCC=C1[C@@H](O)CCOC(c1ccccc1)(c1ccccc1)c1ccccc1,,-6.79% [at 11.4 µM]
Clc1ccc(Cn2c(-c3cccnc3Cl)nc3ccccc32)c(Cl)c1,12.6 µM (active),
N#Cc1cccc(NC(=O)N2CC[C@@]3(CCCNC3)C2)c1,inactive,
N#Cc1cc(-c2ccccc2)cnc1Sc1ccc(Cl)cc1,1.78 µM (active),
OC(c1ccccc1)(c1ccc(F)cc1)C(c1ccccc1)N1CCOCC1 (stereo unspecified),inactive,
COc1cccc(Cn2c(=O)c(-c3ccc(Cl)cc3)nc3cnc(OC)nc32)c1,3.98 µM (active),
CCN1CCN(S(=O)(=O)c2ccc(Cl)c(C(=O)Nc3nnc(CC(C)C)s3)c2)CC1,inactive,
NC(N)=NC(N)=Nc1cccc(Cl)c1,inactive,

Structure (SMILES),AC50,"activity, negative = inhibition"
COC(=O)c1sccc1NC(=O)CSc1ccc(Cl)cc1,14.1 µM (active),
COc1cccc(C(CC(=O)Nc2cccc3ccccc23)NC(=O)c2ccccc2)c1 (stereo unspecified),inactive,
CC(=O)c1cc(C)ccc1OC(=O)CCN1C(=O)C2C3c4ccccc4C(c4ccccc43)C2C1=O (stereo unspecified),15.8 µM (active),
CC(C)Nc1nc(NC(C)(C)C)nc(Oc2ccc(=O)n(-c3ccccc3)n2)n1,inactive,
O=C(NNC(=O)c1sc2ccccc2c1Cl)Nc1ccc(Cl)cc1,0.501 µM (active),
Cn1c(=O)c2cn(-c3ccccc3)cc2n(C)c1=O,1.78 µM (active),
C#C[C@@]1(OC(C)=O)CC[C@@H]2[C@@H]3CCC4=C[C@@H](OC(C)=O)CC[C@H]4[C@H]3CC[C@]21C,inactive,
Nc1c2c(nc3ccccc13)CCCC2,3.16 µM (active) and 794 nM (active) and 501 nM (active),
Cc1cc(NC(=O)C2=C(O)c3ccccc3S(=O)(=O)N2C)no1,inactive,
Cc1cnc(CNc2ccnc(-c3cccc(C#N)c3)n2)cn1,1.26 µM (active),
CO[C@@H](C(C)C)[C@@H](C)[C@@H]1OC(=O)C[C@@H]1O,,-5.03% [at 11.4 µM]
NC(=S)N/N=C/c1ccccc1OCc1cccc(Cl)c1,2.24 µM (active),
CSc1nc2ccccc2cc1/C=C(\C#N)c1ccccc1,2.82 µM (active),
NC(=O)NCc1ccc(Cl)cc1,inactive,
CC(=O)NCCc1ccc(O)c(O)c1,inactive,
C1CCc2c(nc3nnnn3c2NC2CCCC2)C1,11.2 µM (active),
COc1cccc(-c2cncnc2NCc2ccccc2)c1,5.01 µM (active),
Cc1ccc(S(=O)(=O)N[C@H](C(=O)N2CCC(C(=O)NCC(=O)O)CC2)C(C)C)cc1,inactive,
O=C(c1cccc(F)c1)N1CCC2(CCCN(Cc3nccs3)C2)CC1,inactive,
COc1cc(Cl)c(C)cc1NC(=O)CNC(=O)Cn1cnc2ccccc2c1=O,inactive,
CCOC(=O)c1sc2nc3c(cc2c1N)COC(C(C)C)C3 (stereo unspecified),inactive,
COc1ccc2c(c1)OC1=C(C(=O)CCC1)C2C1=C(O)CCCC1=O (stereo unspecified),7.08 µM (active),
O=C(Nc1ccc(-n2nncc2-c2ccco2)cc1)c1cc2ccccc2oc1=O,inactive,
Cc1cc(=O)[nH]c2ccccc12,15.8 µM (active),

Structure (SMILES),AC50,"activity, negative = inhibition"
COc1ccc(C(=O)Oc2cc(/C=N/NS(=O)(=O)c3ccc(C)cc3)ccc2OC)cc1,inactive,
N#CCCn1c(=O)cnc2cnc(OCc3ccccc3)nc21,12.6 µM (active),
COc1ccc(N(C)C(=O)c2ccc3nc(-c4ccccc4)c(-c4ccccc4)nc3c2)cc1,inactive,
CCCCN(C)CCCNC(=O)CS(=O)Cc1nc(-c2ccc(OC)c(OC)c2)oc1C (stereo unspecified),inactive,
CSc1nc2nc3c(c(=O)n2[nH]1)CN(Cc1ccccc1)CC3,3.16 µM (active),
O=C(c1csnn1)N1CCC2(CC1)CN(Cc1cc(C(F)(F)F)cc(C(F)(F)F)c1)C2,inactive,
COc1ccccc1-c1cncnc1NCc1cccs1,3.16 µM (active),
O=c1c(-c2ccc(Cl)cc2)nc2cnc(N3CCOCC3)nc2n1C[C@H]1CCCO1,2 µM (active),
O=C(c1ccccc1)[C@H](Nc1ccc2ccccc2c1)c1ccccc1,0.794 µM (active),
O=S(=O)(c1cccc(-c2nnc(-c3ccc(Br)cc3)o2)c1)N1CCCCCC1,14.1 µM (active),
O=c1c2c(-c3cccs3)csc2ncn1-c1ccc(Br)cc1,0.794 µM (active),
Nc1ccccc1S[C@@H](C[N+](=O)[O-])c1ccc2c(c1)OCO2,0.631 µM (active),
COc1cc([N+](=O)[O-])ccc1NC(=O)CCCOc1cccc(C)c1,7.94 µM (active),
CN(C)/N=N\c1nc[nH]c1C(N)=O,inactive,
NS(=O)(=O)c1cc2c(cc1Cl)N[C@@H](CC1CCCC1)NS2(=O)=O,inactive,
CC(=O)Nc1cc(S(=O)(=O)Nc2ccccc2)c(C)cc1C,inactive,
CC(=O)N(C[C@@H](O)CO)c1c(I)c(C(=O)NC[C@@H](O)CO)c(I)c(C(=O)NC[C@@H](O)CO)c1I,,-4.01% [at 25.6 µM]
CCC(=O)NC(=S)N1CCN(c2ccc([N+](=O)[O-])cc2Cl)CC1,12.6 µM (active),
Nc1ccc(S(=O)(=O)NC(=O)c2ccccc2)cc1,inactive,
O=C(CCn1c(=S)[nH]c2ccccc2c1=O)NCCCN1CCOCC1,inactive,
N#Cc1cccc(-c2nc3cnc(N4CCOCC4)nc3n(C3CC3)c2=O)c1,2.51 µM (active),
O=[N+]([O-])c1ccc(N/N=C\c2cccn2-c2ccccc2)nc1,3.55 µM (active),
CC(C)CN1CC[C@@]2(CCCN(S(=O)(=O)c3ccccc3)C2)C1,25.1 µM (active),
CC1(C)CC(O)CC(C)(C)N1CC(O)COCCOc1ccc(Br)cc1 (stereo unspecified),inactive,

Structure (SMILES),AC50,"activity, negative = inhibition"
O=C(O)c1ccc(C(=O)c2ccccc2C(=O)O)cc1C(=O)O,,2.76% [at 11.4 µM]
C#CCSc1n[nH]c(-c2ccco2)n1,2 µM (active),
COc1ccccc1C(=O)NCCn1cc(SCC(=O)Nc2nnc(C)s2)c2ccccc21,12.6 µM (active),
Cc1ccc(NC(=O)C2CCN(S(C)(=O)=O)CC2)cc1,inactive,
CCn1c(-c2ccccc2Cl)nn(CC(=O)Nc2cc(Cl)ccc2Cl)c1=S,15.8 µM (active),
CN(N=O)C(=O)N[C@H]1[C@@H](O)[C@H](O)[C@H](CO)O[C@@H]1O,inactive,
CC(=O)Nc1c(I)c(C(=O)N[C@H]2[C@@H](O)[C@H](O)[C@H](CO)O[C@@H]2O)c(I)c(N(C)C(C)=O)c1I,,-14.8% [at 25.6 µM]
CCCC(=O)Nc1ccc2nc(SCC(=O)Nc3ccc(N4CCOCC4)c(Cl)c3)sc2c1,inactive,
O=C(O)[C@@H](O)[C@@H](O)[C@@H](O)[C@@H](O)C(=O)O (tested in a mixture with another compound),inactive,
Cc1nc2cncnc2n(C2CC2)c1=O,15.8 µM (active),
CC(=O)NCCNc1nc(-c2ccc3c(c2)OCO3)nc2ccccc12,2.51 µM (active),
Cc1cccc(C)c1-n1c(SCC(=O)NCc2ccco2)nc2ccccc2c1=O,inactive,
Cc1ccc(S(=O)(=O)N2CCN(S(C)(=O)=O)C2)cc1,inactive,
O=C(c1csnn1)N1CCC[C@@]2(CCN(c3ccncc3)C2)C1,inactive,
Cc1cc(Cl)ccc1OCC(=O)NCc1ccncc1,1.12 µM (active),
COc1ccc2[nH]c3c(c2c1)CN(C)CC3,12.6 µM (active),
COc1ccc(Cc2nc3ccc(S(=O)(=O)N4CCOCC4)cc3[nH]2)cc1OC,inactive,
CC(NC(=O)Cc1ccc(F)cc1)c1ccccc1 (stereo unspecified),inactive,
N[C@@H](CO)C(=O)O,inactive,
c1ccc(CNc2ncnc3ccc(-c4cccnc4)cc23)cc1,0.126 µM (active),
C[C@@H](N)[C@@H](C)Cc1ccccc1,,-20% [at 11.4 µM]
COc1ccc(-c2ccc(C(=S)N3CCN(C(C)=O)CC3)o2)cc1,2.24 µM (active),
COc1ccc([N+](=O)[O-])cc1COc1ccc2c(-c3ccccc3)cc(=O)oc2c1,inactive,
CCN1C(=O)[C@H]2[C@H]3[C@H](O)[C@H](O)C/C(=N/OC[C@@H](C)[C@H](OCc4ccccc4)C(C)C)[C@@H]3CC[C@@H]2C1=O,,-11.8% [at 11.4 µM]

# Source: PubChem BioAssay AID1851 (National Center for Advancing Translational Sciences (NCATS), 2009)
